This passage reports outcome and AC50 results from PubChem BioAssay (EPA / NIEHS).

SMILES strings stand for the structures. The source made the active and inactive calls. The calls were made as follows: active = hit-call score of the fitted dose curve at least 0.9, where 1 is the maximum; inactive = score below 0.9.

A short description of assay [1]: APR_HepG2_P-H2AX_72hr: Apredica 72-hour HepG2 Assay for H2AX Phosphorylation (AID 2282916).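 Also: phospho-histone H2A.x immunostain intensity per cell marking DNA damage.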 The conditions noted are these: imaging, actives raise or lower the signal. The method, boiled down:
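Readout: phospho-H2A.x immunofluorescence (FITC secondary) plus Hoechst nuclear stain, high-content imaging at 20x, six fields/well. HepG2, 72 hr compound exposure, 0.39–200 uM, final DMSO 0.5% v/v. Gain or loss fitted relative to DMSO baseline.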

Assay [2] can be described thus: APR_HepG2_MitoMembPot_72hr: Apredica 72-hour HepG2 Assay for Mitochondrial Membrane Potential (AID 2282917). The conditions noted are these: imaging, actives raise or lower the signal. In outline: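 Membrane potential read by MitoTracker Red CMXRos (250 nM, 30 min, pre-fixation) fluorescence imaging of HepG2 after 72 hr exposure. Ten concentrations, 0.39–200 uM, duplicate wells, 0.5% DMSO; fitted in both directions against DMSO baseline.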

Assay [3] can be described thus: APR_HepG2_MitoticArrest_72hr: Apredica 72-hour HepG2 Assay for Mitotic Arrest (AID 2282918). The conditions noted are these: high-content imaging, actives raise or lower the signal. The method, boiled down: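 HepG2 cells were exposed for 72 hr to compound at 0.39–200 uM (10 concentrations, duplicate) in 0.5% v/v DMSO, fixed in 3.7% formaldehyde, immunostained for phospho-histone H3 with Hoechst 33342 and imaged by high-content fluorescence; bidirectional fits versus DMSO.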

The nature of assay [4]: APR_HepG2_MicrotubuleCSK_72hr: Apredica 72-hour HepG2 Assay for Microtubule CSK Stabilty (AID 2282919). The conditions noted are these: HepG2 microtubule cytoskeleton, high-content imaging, actives raise or lower the signal. The method, boiled down:
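High-content imaging of alpha-tubulin staining in fixed HepG2 cells after 72 hr treatment with ten concentrations from 0.39 to 200 uM (0.5% DMSO). Fitting was bidirectional against DMSO; taxol served as positive control.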

Assay [5] is described as follows: APR_HepG2_P-H2AX_24hr: Apredica 24-hour HepG2 Assay for H2AX Phosphorylation (AID 2282920). The conditions noted are these: high-content imaging, actives raise or lower the signal. The method, boiled down:
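HepG2 human liver cells were exposed for 24 hr to compounds at 0.39–200 uM in duplicate, with 0.5% v/v DMSO final. Fixed cells were immunostained for phospho-histone H2A.x plus Hoechst 33342, imaged by HCS fluorescence, and fitted bidirectionally against DMSO.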

Assay [6] is described as follows: APR_HepG2_StressKinase_72hr: Apredica 72-hour HepG2 Assay for Stress Kinase (AID 2282921). The conditions noted are these: HepG2 stress kinase (phospho-c-Jun) imaging, actives raise or lower the signal. In outline: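 Phospho-c-Jun immunofluorescence measured by high-content imaging at 20x, six fields per well; bidirectional curve fitting against DMSO as baseline. Dosing: 0.39–200 uM, 72 h, 0.5% DMSO final.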

The nature of assay [7]: APR_HepG2_StressKinase_24hr: Apredica 24-hour HepG2 Assay for Stress Kinase (AID 2282922). The conditions noted are these: HepG2 stress kinase (phospho-c-Jun) imaging, actives raise or lower the signal. The method, boiled down:
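High-content imaging of phospho-c-Jun immunofluorescence in fixed, permeabilized HepG2 cells after 24 h dosing. Ten concentrations, 0.39 to 200 uM, run in duplicate at 0.5% v/v DMSO; gain or loss of signal versus DMSO.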

The nature of assay [8]: APR_HepG2_p53Act_72hr: Apredica 72-hour HepG2 Assay for p53 Activation (AID 2282923).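 Also: average cellular p53 protein immunofluorescence intensity in HepG2 cells.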 The conditions noted are these: high-content imaging, actives raise or lower the signal. In outline: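 Readout: p53 immunofluorescence quantified by automated high-content imaging at 20x, six fields per well, nuclei located via Hoechst. Dosing ran 72 hr over ten concentrations from 0.39 to 200 uM; bidirectional curve fitting against DMSO baseline.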

A short description of assay [9]: APR_HepG2_MitoMass_72hr: Apredica 72-hour HepG2 Assay for Mitochondrial Mass (AID 2282924).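 Also: MitoTracker Red CMXRos stain intensity per cell imaged as mitochondrial mass.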 The conditions noted are these: high-content imaging, actives raise or lower the signal. The method, boiled down: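 Readout is imaged MitoTracker Red (250 nM, 30 min, pre-fixation) signal, fitted bidirectionally against DMSO baseline. Human HepG2 liver cells received compound 0.39–200 uM in duplicate for 72 hr, final DMSO 0.5%.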

The nature of assay [10]: APR_HepG2_NuclearSize_72hr: Apredica 72-hour HepG2 Assay for Nuclear Size (AID 2282925). The conditions noted are these: high-content imaging, actives raise or lower the signal. In outline:
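Nuclear size was read by high-content imaging of Hoechst 33342 stain after formaldehyde fixation. Compounds ran 72 h on HepG2 at 0.39 to 200 uM, with final DMSO 0.5% v/v. Curves fitted both directions relative to DMSO control.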

Broadly, the AC50 is the concentration giving half of the maximal activity seen. For `c1ccc2occc2c1`, the result in [1], in [2], in assay [3], in [4], in assay [5] and in assay [6] was inactive. Moreover, the outcome in assay [7], in assay [8] and in [10] was inactive. Besides, in [9], the AC50 was 100 µM (active).

On to `S=c1[nH]c2ccccc2s1`, for which the outcome in assay [1], in assay [3], in assay [4], in [5], in [6] and in [7] was inactive. The compound was called inactive in assay [8], in [9] and in assay [10]. In addition, the half-maximal activity concentration (AC50) in [2] was 97.3 µM (active).

On to `O=C(O)c1[nH]n(-c2ccc(S(=O)(=O)O)cc2)c(=O)c1N=Nc1ccc(S(=O)(=O)O)cc1`, for which the compound was classed as inactive in assay [1], in assay [2], in assay [3], in assay [4], in assay [5] and in [6]. The result in assay [7], in [8], in [9] and in assay [10] was inactive.

Take `CS(=O)(=O)c1ccc([C@@H](C[C@H]2CCC(=O)C2)C(=O)Nc2cnccn2)cc1Cl`: the result in [1], in assay [2], in assay [3], in assay [4], in assay [5] and in assay [6] was inactive. Further, the compound was called inactive in assay [7], in assay [8] and in assay [10]. Besides, the half-maximal activity concentration (AC50) in assay [9] is 43.7 µM (active).

As for `CCCCc1nc2cccnc2n1Cc1ccc(-c2ccccc2-c2nnn[nH]2)cc1`, the call in assay [1], in assay [2], in [6], in assay [7], in assay [8] and in [10] was inactive. Moreover, the AC50 in assay [3] is 67.1 µM (active); in [4], 94.4 µM (active); in assay [5], 48.6 µM (active); in [9], 118 µM (active).

For `O=C1O[C@H]([C@H](O)CO)C(O)=C1O`, the compound was classed as inactive in [1], in [2], in [3], in assay [4], in assay [5] and in assay [6]. In addition, the compound was classed as inactive in assay [7], in assay [8], in [9] and in assay [10].

As to `C=CCCCCCCCCCCCC`, the AC50 in assay [1] was 98.6 µM (active); in assay [5], 99 µM (active); in assay [6] it was 98.5 µM (active); in [8] it was 93.4 µM (active). The outcome in assay [2], in assay [3], in assay [4], in [7], in assay [9] and in assay [10] was inactive.

As to `Cc1c(C)c2c(c(C)c1O)CCC(C)(COc1ccc(CC3SC(=O)NC3=O)cc1)O2` (stereo not given), the AC50 was 89.5 µM (active) in assay [1]; 135 µM (active) in assay [2]; 54.3 µM (active) in assay [3]; 78.4 µM (active) in assay [6]; 65.2 µM (active) in assay [8]; 61.8 µM (active) in assay [9]. The outcome in assay [4], in assay [5], in assay [7] and in assay [10] was inactive.

On to `CN(C)C(=O)NC1(c2ccccc2)CCN(CC[C@@]2(c3ccc(F)c(F)c3)CN(C(=O)c3ccccc3)CCO2)CC1`, for which the AC50 is 91.8 µM (active) in assay [1]; 86 µM (active) in assay [3]; 82.9 µM (active) in assay [4]; 104 µM (active) in assay [6]; 97.7 µM (active) in assay [8]. The result in assay [2], in assay [5], in assay [7], in assay [9] and in [10] was inactive.

Take `NC(=Nc1ccccc1)Nc1ccccc1`: the AC50 is 22.4 µM (active) in assay [1]; 22.8 µM (active) in assay [3]; 34 µM (active) in assay [4]; 10.3 µM (active) in assay [6]; 23.4 µM (active) in assay [8]. For the same compound, the compound was classed as inactive in assay [2], in assay [5], in assay [7], in assay [9] and in assay [10].

As for `Cc1ccc(-c2cc(C(F)(F)F)nn2-c2ccc(S(N)(=O)=O)cc2)cc1`, the values for the AC50 in assay [1], in assay [5] and in [6] were 100 µM (active), 106 µM (active) and 111 µM (active), respectively. Further, the outcome in assay [2], in [3], in assay [4], in [7], in assay [9] and in assay [10] was inactive.

For the compound `CSc1ccc(Oc2ccc(S(N)(=O)=O)cc2CN(C)C)cc1C`, the outcome in assay [1], in assay [2], in assay [3], in [4], in [6] and in assay [7] was inactive. Besides, the compound was classed as inactive in assay [9] and in assay [10]. In addition, the half-maximal activity concentration (AC50) in assay [5] was 92.5 µM (active).

Take `O=C(Oc1ccccc1)c1cccc(C(=O)Oc2ccccc2)c1`: the compound was called inactive in assay [1], in assay [2], in assay [3], in [4], in assay [5] and in assay [6]. Moreover, the compound was classed as inactive in assay [7], in [9] and in assay [10].

Consider `O=[Si]=O`, for which the call in assay [1], in assay [2], in [4], in [5], in [6] and in assay [7] was inactive. Also, the call in assay [8], in assay [9] and in [10] was inactive.

Take `CO[C@@H]1COCC[C@@H]1N[C@@H]1CC[C@@](C(=O)N2CCc3ncc(C(F)(F)F)cc3C2)(C(C)C)C1`: the outcome in assay [1], in [2], in [4], in assay [5], in assay [6] and in assay [7] was inactive. Moreover, the call in [8], in assay [9] and in assay [10] was inactive.

As for `CC(=O)OCC(COC(C)=O)OC(C)=O`, the outcome in assay [1], in [2], in assay [3], in [4], in [5] and in [6] was inactive. In addition, the outcome in [7], in assay [9] and in [10] was inactive.

Take `CN(C)CCCN1c2ccccc2Sc2ccc(Cl)cc21`: the AC50 was 81.2 µM (active) in assay [1]; 112 µM (active) in [2]; 26 µM (active) in [5]; 107 µM (active) in assay [6]; 25.2 µM (active) in assay [7]; 100 µM (active) in assay [8]. Moreover, the compound was classed as inactive in [4], in [9] and in assay [10].

Regarding `CCCCCCC(CCCCCCCCCCC(=O)OCC(COC(C)=O)OC(C)=O)OC(C)=O` (stereo not given), the compound was classed as inactive in assay [1], in [2], in assay [4], in [5], in assay [6] and in [7]. The outcome in [8], in [9] and in assay [10] was inactive.

Regarding `CCCCOC(=O)CCCCC(=O)OCCCC`, the outcome in assay [1], in assay [2], in assay [3], in [4], in [5] and in assay [6] was inactive. The outcome in assay [7], in assay [9] and in assay [10] was inactive.

As for `Nc1nc(Cl)nc2c1ncn2[C@H]1C[C@H](O)[C@@H](CO)O1`, the concentration at half-maximal activity (AC50) in assay [1] is 0.0288 µM (active); in assay [5], 0.551 µM (active); in assay [8], 0.038 µM (active). The compound was classed as inactive in [2], in [4], in assay [6], in assay [7], in [9] and in assay [10].
